The values that follow come from PubChem BioAssay (NCATS).

The target in test [1] is T1, Tyrosine-protein phosphatase non-receptor type substrate 1 (Homo sapiens) + Leukocyte surface antigen CD47 (Homo sapiens) (UniProt P78324+Q08722). Kind of test: CD47-SIRPalpha protein protein interaction - LANCE assay qHTS validation (AID 1347057; active = well fitted curve in the direction sought with a large enough effect in the signal ratio, with a control signal flat, not every such curve was filed as active; the % refers to the signal ratio; also: series mostly up to about 38 µM). The method, boiled down:
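First, His-tagged CD47 and Eu-labelled anti-His antibody met the compound for 30 min; next, site-specifically biotinylated SIRPalpha was added for 30 min; finally streptavidin-APC was added before reading the TR-FRET ratio.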
On the technique in general: TR-FRET usually uses a lanthanide donor and a delayed reading to cut background.

Test [2] addresses T1, Tyrosine-protein phosphatase non-receptor type substrate 1 (Homo sapiens) + Leukocyte surface antigen CD47 (Homo sapiens). Kind of test: CD47-SIRPalpha protein protein interaction - Alpha assay qHTS validation (AID 1347059).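 Also: bead proximity luminescence from CD47 binding SIRPalpha after compound preincubation with SIRPalpha.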 An outline of the steps: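 Binding is measured by AlphaScreen proximity: Ni-NTA acceptor beads capture His-CD47, streptavidin donor beads capture biotin-SIRPalpha. Each of three additions (SIRPalpha with compound, CD47, beads) incubates 30 min at room temperature protected from light.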

Test [3] deals with Parathyroid hormone/parathyroid hormone-related peptide receptor (Homo sapiens) (UniProt Q03431). Kind of test: qHTS for PTHR1 Agonists: Optimization Screen against the NCGC LOPAC library (AID 1347079).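 Also: GloSensor cAMP luminescence in HEK-293 GP2 cells expressing human PTHR1 with IBMX.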 The method, boiled down: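 Compounds were tested across a qHTS titration. PTHR1-expressing GP2 cells report cAMP rises via GloSensor luminescence after 1 hr compound exposure at 37C with IBMX present.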

Test [4] can be described thus: qHTS for Inhibitors of the Functional Ribonucleoprotein Complex (vRNP) of Lassa (LASV) Arenavirus: LASV Primary Screen - GLuc reporter signal (AID 1347082; calls by dose curve; tested in HEK293 reporter line; also: nearly all actives have a fitted effect of over 60% in size; also: potency is read from the fitted curve at half-maximal effect). In general terms: Quantitative high-throughput screening tests each substance at several concentrations.
Test [5] is described as follows: qHTS for Inhibitors of the Functional Ribonucleoprotein Complex (vRNP) of Lassa (LASV) Arenavirus: Viability assay - alamar blue signal for LASV Primary Screen (AID 1347083; calls by dose curve; tested in HEK293 reporter line; also: nearly all actives have a fitted effect of over 80% in size; also: potency is read from the fitted curve at half-maximal effect).
The nature of test [6]: qHTS for Inhibitors of the Functional Ribonucleoprotein Complex (vRNP) of Lymphocytic Choriomeningitis Arenaviruses (LCMV): Viability assay - alamar blue signal for LCMV Primary Screen (AID 1347085; calls by dose curve; tested in HEK293 reporter line; also: series mostly up to about 57 µM; nearly all actives have a fitted effect of over 80% in size).
In test [7] the target is Nucleoprotein (Lymphocytic choriomeningitis virus (strain Armstrong)) (UniProt P09992). Kind of test: qHTS for Inhibitors of the Functional Ribonucleoprotein Complex (vRNP) of Lymphocytic Choriomeningitis Arenaviruses (LCMV): LCMV Primary Screen - GLuc reporter signal (AID 1347086; calls by dose curve; also: series mostly up to about 57 µM; nearly all actives have a fitted effect of over 70% in size).
Test [8] has as its target T1, Tyrosine-protein phosphatase non-receptor type substrate 1 (Homo sapiens) + Leukocyte surface antigen CD47 (Homo sapiens). The test can be described thus: CD47-SIRPalpha protein protein interaction - HTRF assay qHTS validation (AID 1347058; active = well fitted curve in the direction sought with a large enough effect in the signal ratio, not every such curve was filed as active; the % refers to the signal ratio;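 also: recombinant soluble extracellular CD47 with His tag and biotinylated SIRPalpha domains; series mostly up to about 38 µM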). The method, boiled down:
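TR-FRET read (Ch1/Ch2 ratio) of soluble extracellular CD47 and Avi-biotinylated SIRPalpha domains in PBS pH 7.4 with 0.05% IGEPAL; 7-point compound titration. Sequential 30 min room-temperature steps; non-biotinylated SIRPalpha as control inhibitor.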

The nature of test [9]: qHTS of pediatric cancer cell lines to identify multiple opportunities for drug repurposing: Primary screen for DAOY cells (AID 1347090). Also: nearly all actives have a fitted effect of over 55% in size. Also: potency is read from the fitted curve at half-maximal effect. The method, boiled down:
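Cell viability, CellTiter-Glo luminescence; 500-1,000 cells/well, 8- or 11-point titration, 48 h compound exposure at 37 degrees C, 5% CO2. Controls: DMSO neutral, bortezomib 2.3 µM final as positive.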

A short description of test [10]: qHTS of pediatric cancer cell lines to identify multiple opportunities for drug repurposing: Primary screen for TC32 cells (AID 1347089). Also: nearly all actives have a fitted effect of over 60% in size. Also: potency is read from the fitted curve at half-maximal effect. The method, boiled down:
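Luminescent ATP read-out (CellTiter-Glo) of metabolically active TC32 cells after 48 h exposure. Concentration-response curves came from 11-point (MIPE, 0.78 nM–46 µM) or 8-point (NPC, 0.59 nM–46 µM) primary titrations; follow-up used 11 points.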

Several values for one entry are separate records, joined by “and”; a condition that tells them apart may be missing. Equal entries are not always repeated. Results filed as inconclusive are left out. Activity calls are given as the source filed them. Unless noted, calls follow the shape of the dose curve; as a rule, active = well fitted curve in the direction sought with a large enough effect; inconclusive = small, poorly fitted or top-dose-only effect, or another doubt; inactive = no such curve, though single readings can be large; an effect the other way counts as inactive or inconclusive.

Sequence of Parathyroid hormone/parathyroid hormone-related peptide receptor (Homo sapiens) (Q03431 whole entry, looked up): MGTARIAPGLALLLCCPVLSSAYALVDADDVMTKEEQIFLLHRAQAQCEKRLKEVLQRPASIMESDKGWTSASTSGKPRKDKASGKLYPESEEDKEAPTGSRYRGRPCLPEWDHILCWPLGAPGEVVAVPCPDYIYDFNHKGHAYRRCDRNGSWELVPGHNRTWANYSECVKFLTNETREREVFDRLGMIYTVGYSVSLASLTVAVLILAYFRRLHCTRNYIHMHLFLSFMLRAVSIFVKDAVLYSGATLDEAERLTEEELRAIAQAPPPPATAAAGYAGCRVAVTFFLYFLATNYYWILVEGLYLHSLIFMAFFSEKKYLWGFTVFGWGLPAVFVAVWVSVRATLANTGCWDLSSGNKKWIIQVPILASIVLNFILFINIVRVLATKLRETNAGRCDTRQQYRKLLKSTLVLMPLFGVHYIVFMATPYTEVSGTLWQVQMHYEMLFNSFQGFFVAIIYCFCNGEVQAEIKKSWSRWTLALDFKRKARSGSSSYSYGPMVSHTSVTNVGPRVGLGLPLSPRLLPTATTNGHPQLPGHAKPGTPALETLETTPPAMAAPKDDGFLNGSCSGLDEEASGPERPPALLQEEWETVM
T1 sequence (P78324 whole entry, looked up): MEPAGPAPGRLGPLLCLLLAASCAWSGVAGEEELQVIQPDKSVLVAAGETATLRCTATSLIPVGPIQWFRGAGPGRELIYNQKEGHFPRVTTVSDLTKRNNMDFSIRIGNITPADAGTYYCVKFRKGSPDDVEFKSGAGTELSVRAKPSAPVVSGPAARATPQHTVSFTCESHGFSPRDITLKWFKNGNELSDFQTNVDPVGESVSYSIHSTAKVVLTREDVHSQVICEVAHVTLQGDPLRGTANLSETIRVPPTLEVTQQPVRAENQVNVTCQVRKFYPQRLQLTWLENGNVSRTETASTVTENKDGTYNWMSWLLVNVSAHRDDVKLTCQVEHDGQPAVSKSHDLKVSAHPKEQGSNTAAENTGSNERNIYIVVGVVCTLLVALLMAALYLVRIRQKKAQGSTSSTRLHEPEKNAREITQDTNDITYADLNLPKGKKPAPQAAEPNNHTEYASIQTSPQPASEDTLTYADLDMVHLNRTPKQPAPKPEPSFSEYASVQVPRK
T1 sequence (Q08722 whole entry, looked up): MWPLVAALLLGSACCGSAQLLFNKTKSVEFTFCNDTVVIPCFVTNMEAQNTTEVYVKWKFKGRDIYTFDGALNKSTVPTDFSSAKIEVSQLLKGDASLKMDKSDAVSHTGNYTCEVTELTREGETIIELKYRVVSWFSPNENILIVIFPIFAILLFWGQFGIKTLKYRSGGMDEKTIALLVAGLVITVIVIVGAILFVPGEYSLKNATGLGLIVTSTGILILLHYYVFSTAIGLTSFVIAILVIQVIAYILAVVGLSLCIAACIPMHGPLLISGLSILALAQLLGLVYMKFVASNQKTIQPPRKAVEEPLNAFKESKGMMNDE
Sequence of Nucleoprotein (Lymphocytic choriomeningitis virus (strain Armstrong)) (P09992 whole entry, looked up): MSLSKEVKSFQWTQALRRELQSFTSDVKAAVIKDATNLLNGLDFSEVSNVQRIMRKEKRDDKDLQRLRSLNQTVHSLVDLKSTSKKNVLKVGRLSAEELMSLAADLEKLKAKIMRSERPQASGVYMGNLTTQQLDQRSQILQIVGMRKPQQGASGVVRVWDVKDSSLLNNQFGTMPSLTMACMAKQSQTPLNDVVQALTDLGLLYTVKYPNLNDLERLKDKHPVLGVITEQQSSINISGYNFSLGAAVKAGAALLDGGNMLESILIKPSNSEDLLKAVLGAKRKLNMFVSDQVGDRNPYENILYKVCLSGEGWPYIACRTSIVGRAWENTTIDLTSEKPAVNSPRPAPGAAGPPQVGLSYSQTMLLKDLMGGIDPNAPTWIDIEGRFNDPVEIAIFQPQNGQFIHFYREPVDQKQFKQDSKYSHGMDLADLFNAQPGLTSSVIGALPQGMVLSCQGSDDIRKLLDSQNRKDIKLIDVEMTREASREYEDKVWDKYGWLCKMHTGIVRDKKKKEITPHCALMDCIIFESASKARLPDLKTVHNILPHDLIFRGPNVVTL

For `c1ccc2sc(C3(N4CCCCC4)CCCCC3)cc2c1`, the result in test [1] and in test [3] was inactive. For the same compound, the Potency entry in test [2], in test [4], in test [5], in test [6] and in test [7] was “inactive” in each case.

As for `CC(=O)NCCc1c[nH]c2ccccc12`, the result in test [1], in [8] and in test [3] was inactive. Besides, the Potency result in test [2], in test [4], in test [5], in test [6] and in test [7] was “inactive” in each case.

Consider `CC(=O)[C@H]1CCC2C3CC[C@H]4C[C@H](O)CC[C@]4(C)C3CC[C@@]21C` (stereo partly specified), for which the result in [1], in test [8] and in test [3] was inactive. Moreover, the Potency result in test [2], in [4], in test [5], in test [6] and in test [7] was “inactive” in each case.

For `C[N+]1(C)C2CCC1CC(OC(=O)C(CO)c1ccccc1)C2` (stereo unspecified), the outcome in test [1] and in test [3] was inactive. Further, the Potency result in test [2], in test [4], in test [5], in test [6] and in test [7] was “inactive” each time.

With `O=C(Cc1ccc(Cl)c(Cl)c1)N1CCCCC1CN1CCCC1` (stereo unspecified), the outcome in [1] and in [3] was inactive. For the same compound, the Potency result in [2], in test [4], in test [5], in test [6] and in test [7] was “inactive” throughout.

On to `C#CCOC(=O)C1=CCCN(C)C1`, for which the result in test [1], in test [8] and in test [3] was inactive. In addition, the Potency result in test [2], in [4], in [5], in test [6] and in [7] was “inactive” in each case.

In the case of `CC(C)Oc1cccnc1N(C)C1CCN(Cc2ccccc2)CC1`, the result in test [1], in [8] and in test [3] was inactive. For the same compound, the Potency entry in [2], in test [4], in test [5], in test [6] and in test [7] was “inactive” in each case.

`C=CCN1CC[C@]23CCCCC2[C@H]1Cc1ccc(O)cc13` (stereo partly specified): the outcome in test [1] and in test [3] was inactive. The Potency entry in [2], in test [4], in [5], in test [6] and in test [7] was “inactive” in each case.

As for `Clc1cnc(Oc2ccc(Oc3ncc(Cl)cc3Cl)cc2)c(Cl)c1`, the result in test [1] and in test [3] was inactive. Besides, the Potency entry in [2], in test [4], in [5], in [6] and in [7] was “inactive” in each case.

As to `NCCc1c[nH]c2ccc(O)cc12`, the outcome in test [1] and in test [3] was inactive. For the same compound, the Potency entry in test [2], in [4], in test [5], in test [6] and in test [7] was “inactive” throughout.

As to `Cn1cnc(CCN)c1`, the outcome in test [1] and in test [3] was inactive. For the same compound, the Potency entry in test [2], in [4], in test [5], in [6] and in test [7] was “inactive” in each case.

`CCCN(CCC)[C@@H]1CCc2ccc(O)cc2C1`: the result in [1] and in test [3] was inactive. Also, the Potency entry in test [2], in test [4], in test [5], in test [6] and in [7] was “inactive” each time.

Take `C[C@]12N[C@H](Cc3ccccc31)c1ccccc12`: the result in test [1] and in test [3] was inactive. Besides, the Potency result in test [4], in [5], in [6] and in test [7] was “inactive” in each case.

As for `Cc1cnc(-c2cnc(NCCNc3ccc(C#N)cn3)nc2-c2ccc(Cl)cc2Cl)[nH]1`, the Potency entry in [4] and in test [5] was “inactive” each time.

Turning to `CN(C)CC=CC(=O)Nc1cc2c(Nc3ccc(F)c(Cl)c3)ncnc2cc1O[C@H]1CCOC1`, the Potency in test [4] was 13.7 µM (active); in test [5] it was 24.3 µM (active).

As to `COc1ccc2c(c[n+](C)c3c4cc5c(cc4ccc23)OCO5)c1OC`, the outcome in test [1] and in test [3] was inactive. In addition, the Potency result in [2] and in test [7] was “inactive” throughout. The Potency in [9] was 23.5 µM (active).

Turning to `Cc1cccc(-c2[nH]c(C(C)(C)C)nc2-c2ccc3nccnc3c2)n1`, the Potency in [4] was 9.68 µM (active).

For the compound `CC[C@@]1(O)C(=O)OCc2c1cc1n(c2=O)Cc2cc3ccccc3nc2-1`, the outcome in test [1] and in [3] was inactive. The Potency result in [2], in [4] and in [7] was “inactive” each time. Further, the Potency in [5] is 193 nM (active) and 199 nM (active); in test [10], 0.0262 µM (active); in test [9] it was 0.0469 µM (active).

Turning to `CC(C)C(=O)Nc1ncc(-c2cc(C(F)F)nn2-c2c(Cl)cccc2Cl)s1`, in test [4], the Potency result is “inactive”.

In the case of `Cc1ccc(NC(=O)c2cccc(C(C)(C)C#N)c2)cc1Nc1ccc2ncn(C)c(=O)c2c1`, the Potency result in [4] was “inactive”. Besides, in test [5], the Potency was 17.2 µM (active).

For the compound `COC(=O)c1c(Cl)c(Cl)c(C(=O)OC)c(Cl)c1Cl`, the Potency result in test [4] and in test [5] was “inactive” each time.

Regarding `NC1CC1c1ccccc1` (stereo unspecified), the outcome in test [1] and in test [3] was inactive. Also, the Potency result in [2], in test [4], in test [5], in [6], in test [7] and in test [10] was “inactive” in each case. In test [9], the Potency result was “inactive”.

For the compound `c1ccc(C2(c3ccccc3)CC2C2=NCCN2)cc1` (stereo unspecified), the outcome in test [3] was inactive. For the same compound, the Potency entry in test [4], in test [5], in test [6] and in test [7] was “inactive” throughout.

For the compound `c1ccc(CCCN2CCN(CCOC(c3ccccc3)c3ccccc3)CC2)cc1`, the result in test [1] and in [3] was inactive. Further, the Potency entry in test [2], in [4], in test [5], in [6], in test [7] and in test [10] was “inactive” each time. Also, in test [9], the Potency was 29.6 µM (active).

In the case of `COC(=O)[C@@H](N)CCCN=C(N)N[N+](=O)[O-]`, the result in test [1] and in [3] was inactive. Also, the Potency entry in test [2], in test [7] and in [10] was “inactive” each time.

`COc1cc2c(cc1O)CC[C@@H]1[C@@H]2CC[C@]2(C)[C@@H](O)CC[C@@H]12`: the Potency result in [4] was “inactive”.

Take `O=C(Nc1cccnc1)N1CCC(Cc2cccc(Oc3ccc(C(F)(F)F)cn3)c2)CC1`: the values for the Potency in [4] and in test [5] were 21.7 µM (active) and 15.3 µM (active), respectively.

For the compound `[Cl][In]([Cl])[Cl]`, in test [4], the Potency entry was “inactive”.

Turning to `CC(C)c1ccc2c(c1)c(SC(C)(C)C)c(CC(C)(C)C(=O)O)n2Cc1ccc(Cl)cc1`, the Potency in test [4] and in [5] was 12.2 µM (active) in each case.

On to `CC[C@@H](C(N)=O)N1CCCC1=O`, for which the result in test [1] and in test [3] was inactive. Moreover, the Potency result in test [2], in [6], in test [7], in test [10] and in [9] was “inactive” in each case.

For the compound `CCN(CC)CCCCNc1ncc2cc(-c3cc(OC)cc(OC)c3)c(NC(=O)NC(C)(C)C)nc2n1`, in [4], the Potency entry was “inactive”. For the same compound, in test [5], the Potency was 19.3 µM (active).

In the case of `CCCCn1c(=O)n(Cc2ccccc2F)c(=O)c2[nH]c(Cc3ccc(NC(C)=O)cc3)nc21`, in test [4], the Potency entry is “inactive”.

On to `CNCCc1ccc(O)c(O)c1`, for which the result in test [1] and in [3] was inactive. Moreover, the Potency entry in [2], in test [4], in test [5], in test [6] and in test [7] was “inactive” throughout.

Take `C[N+](C)(C)CC(=O)O`: the outcome in test [1] was inactive. For the same compound, the Potency result in test [2], in [4], in test [5], in [6] and in test [7] was “inactive” each time.

In the case of `CC1=C[C@@H]2[C@@H]([C@@H](O)C[C@@]3(C)[C@H]2C[C@@H](C)[C@]3(O)C(=O)CO)[C@@]2(C)Cc3cnn(-c4ccccc4)c3C=C12`, in [4], the Potency entry was “inactive”.

With `C[C@@H]1CN(CC(=O)Nc2ccc3c(c2)Cc2cccc(-c4cc(=O)cc(N5CCOCC5)o4)c2S3)C[C@H](C)O1`, the Potency result in [4] is “inactive”.

Regarding `O=C(N[C@H]1CN2CCC1CC2)c1ccc(Cl)cc1`, the outcome in [1] and in test [3] was inactive. Also, the Potency result in test [2], in test [4], in test [6], in [7] and in test [10] was “inactive” each time. Also, the Potency in test [9] was 18.7 µM (active).

`CC(=O)c1c(C)c2cnc(Nc3ccc(N4CCNCC4)cn3)nc2n(C2CCCC2)c1=O`: in test [4], the Potency entry is “inactive”. Also, the Potency in test [5] was 30.6 µM (active).
